Structures are written as SMILES. Records with an inconclusive call do not appear. A call without a number means that no potency is given here. Activity calls are given as the source filed them. The call rests on the fitted dose curve; in most records, active means well fitted inhibition curve with a large enough effect; inconclusive means small, poorly fitted or top-dose-only effect, or effect the other way; inactive means no such curve, though single readings can be large or run the other way.

Sequence of Thyroid hormone receptor beta (Homo sapiens) (P10828 whole entry, looked up): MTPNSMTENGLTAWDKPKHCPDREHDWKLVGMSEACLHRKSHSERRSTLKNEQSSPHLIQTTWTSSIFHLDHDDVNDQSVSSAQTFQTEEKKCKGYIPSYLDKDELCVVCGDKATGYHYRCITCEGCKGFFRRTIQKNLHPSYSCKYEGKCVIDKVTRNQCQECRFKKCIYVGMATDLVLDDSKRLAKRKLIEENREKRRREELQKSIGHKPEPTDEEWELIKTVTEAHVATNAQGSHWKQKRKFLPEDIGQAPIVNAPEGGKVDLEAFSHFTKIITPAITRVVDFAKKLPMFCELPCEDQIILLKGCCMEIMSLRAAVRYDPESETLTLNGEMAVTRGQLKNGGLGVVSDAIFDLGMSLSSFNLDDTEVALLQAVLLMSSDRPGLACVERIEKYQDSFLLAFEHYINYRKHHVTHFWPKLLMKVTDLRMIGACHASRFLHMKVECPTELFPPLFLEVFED

The assay concerns the target Thyroid hormone receptor beta (Homo sapiens) (UniProt P10828). Put plainly: Cell-based Gene Reporter Secondary Assay to Characterize qHTS Inhibitors of the Interaction of Thyroid Hormone Receptor and Steroid Receptor Coregulator 2. As to conditions: WRO cells TRbeta TRE-luciferase, T3-stimulated, 16 h; series mostly up to 29.9 µM. The text has this: NIH Molecular Libraries Probe Production Network [MLPCN] NIH Chemical Genomics Center [NCGC] MLPCN Grant: DK058080 Assay Provider: R. Kip Guy, St. Jude Children's Research Hospital NCGC Assay Overview: Thyroid receptor (TR) regulates many homeostatic processes including basal metabolism, cardiovascular function, body weight, and lipid trafficking. TR modulators are potential therapeutics for obesity and hyperlipidemias but current thyroid analogs have undesirable side effects, particularly cardiac stimulation. This secondary assay characterized selected actives identified in the qHTS for Inhibitors of the Interaction of Thyroid Hormone Receptor and Steroid Receptor Coregulator 2. The human follicular thyroid carcinoma cell line WRO (kindly provided by Dr. M. D. Ringel) stably expresses TRbeta and a luciferase reporter gene fused to TR response element. The addition of T3 ligand elevates expression of the TRE luciferase reporter. This assay measures the transcriptional activity of compounds.
NCGC Assay Protocol Summary: Cells were maintained in RPMI 1640 culture medium supplemented with 10% heat-inactivated FBS, 0.33 mg/ml hygromycin, 0.33 mg/ml geneticin, 50 units/ml penicillin, 50 ug/ml streptomycin. Cells were harvested and resuspended at 330,000 cells/ml in assay medium (50% DMEM 50% F-12 medium without Phenol-Red (Cellgro #16-405-CV), L-glutamine, 10% heat inactivated and charcoal treated FBS, 100 uM non-essential amino acid, 50 units/ml penicillin, 50 ug/ml streptomycin). Cells were dispensed at 10,000 cells/30 ul/well into 384 well plates (Corning 3917) and incubated 12 h at 37 C and 5% CO2. Compounds and T3 (100nM final concentration) were added using a pin tool and plates were incubated 16 h incubation at 37 C and 5% CO2. Following incubation, plates were equilibrated at ambient temperature for 30 min, 30 ul of Bright-Glo (Promega) was added and luminescence was detected by an EnVision (PerkinElmer).
Take `CCOC(=O)C(NC(=O)Nc1ccc(O)cc1)(c1ccccc1)C(F)(F)F` (stereo not given): the Potency result is “inactive”. Then `CCOc1cc(C(c2c(C)[nH][nH]c2=O)c2c(C)[nH][nH]c2=O)ccc1OS(=O)(=O)c1ccc(C)cc1`, with “inactive”; and `COc1cc(NC(C)CCCN)c2ncccc2c1` (stereo not given), with 22.4 µM (active); and `C=CCSc1nnc2n(-c3ccccc3OC)c(=O)c3c4c(sc3n12)CCC4`, with “inactive”. Then `CCC(NC(=O)Nc1ccc(O)cc1)(C(F)(F)F)C(F)(F)F`, with “inactive”; and `CN1CCc2ccc3c4c2[C@]1(C)Cc1cccc(c1-4)OCO3`, with 7.94 µM (active). The result for `Cn1cc(/C=C2\SC(=S)N(NC(=O)c3ccccc3)C2=O)c2ccccc21` reads “inactive”.

Consider `CCOc1ccc(NC(=O)C(c2ccccn2)N(C(=O)CCl)c2ccc(F)cc2)cc1` (stereo not given), for which the Potency entry was “inactive”. For the compound `Cn1c(NNC(=O)c2c(F)cccc2F)cc(=O)n(C)c1=O`, the Potency result is “inactive”. The result for `COc1ccc2ccc3c(c2c1)N=CC1(O3)N(C)c2ccccc2C1(C)C` (stereo not given) reads “inactive”; that for `O=C(O)[C@H]1CN(CCCP(=O)(O)O)CCN1`, “inactive”; that for `CCCc1nc2c(=O)n(C)c(=O)nc-2n(C)n1`, 0.794 µM (active).

In the case of `O=C(Nc1nc2ccc(Cl)cc2s1)c1ccc(N2CCCCC2)c([N+](=O)[O-])c1`, the Potency result was “inactive”. The result for `Cc1ccc(-c2nc(S(=O)(=O)c3ccc(F)cc3)c(SCC(=O)NCC3CCCO3)o2)cc1` (stereo not given) reads “inactive”. Then `CCOc1cc(N2CCOCC2)c(OCC)cc1NC(C)C(=O)N1CCN(CC)CC1` (stereo not given), with “inactive”; and `COc1cc(NCCCC(C)N)c2ncccc2c1` (stereo not given), with 3.16 µM (active). For `Cc1cc(C)cc(OCC(=O)NCCc2nc3ccccc3[nH]2)c1`, the Potency result is “inactive”. Then `CC1=NN(c2ccc(F)cc2)C(=O)C1C(c1cccc(O)c1)c1c(C)[nH]n(-c2ccc(F)cc2)c1=O` (stereo not given), with “inactive”.

Turning to `C=CCNC(=O)/C(C#N)=C\c1cc(Cl)c(OCC)c(OC)c1`, the Potency result was “inactive”. `CC1=NN(Cc2ccccc2)C(=O)C1`: the Potency entry was “inactive”. Then `Nc1cccnc1Sc1cc(Cl)c(Cl)cc1Cl`, with “inactive”. The result for `Cc1ccc2c(CC(=O)Nc3c(C(=O)c4ccc(F)cc4)oc4ccccc34)coc2c1C` reads “inactive”; that for `CN1N=C(C(C)(C)C)CC1=O`, “inactive”; that for `CN1c2ccccc2C(C)(C)C12C=Nc1c(ccc3ccccc13)O2` (stereo not given), 4.47 µM (active). In the case of `O=C(NNc1cc(N2CCOCC2)nc(N2CCOCC2)n1)c1ccc([N+](=O)[O-])cc1`, the Potency result is “inactive”. The result for `CCC(CNc1cc(OC)cc2cccnc12)NC1CCCCC1` (stereo not given) reads 6.31 µM (active); that for `CCSc1ncc(Cl)c(C(=O)Nc2nc3ccc(OC)cc3s2)n1`, “inactive”; that for `CC(NC(=O)Nc1ccc(O)cc1)(C(F)(F)F)C(F)(F)F`, “inactive”.

For the compound `Cc1nc2ccccc2n2c(O)c(CC(=O)O)cc12`, the Potency result was “inactive”. For the compound `Cc1cccc(S(=O)(=O)c2cn(Cc3ccccc3)c3cc(N4CCC(C)CC4)c(F)cc3c2=O)c1`, the Potency entry was “inactive”. The result for `CN(C)c1cc(Cl)c2nonc2c1N` reads “inactive”. Take `COc1ccc(-c2nc(CS(=O)CC(=O)NCc3ccccn3)c(C)o2)cc1` (stereo not given): the Potency result is “inactive”. Then `Nc1cnccc1C(=O)O`, with “inactive”; and `Nc1cc(-c2ccncc2)c[nH]c1=O`, with 14.1 µM (active); and `Cc1nnc(SCC(=O)Nc2ccc(N(C)C)cc2)[nH]c1=O`, with “inactive”. The result for `O=c1cc(C23CC4CC(CC(C4)C2)C3)[nH][nH]1` reads “inactive”; that for `CCOC(=O)c1cnc2nc(NCc3ccc(OC)c(OC)c3)[nH]n2c1=O`, “inactive”; that for `CCc1ccc2c(c1)c1nc(C)sc1n2CC`, “inactive”.

As for `Cc1ccc(OC(=S)Nc2ccc(O)cc2)cc1`, the Potency result was “inactive”. Regarding `CN1c2ccccc2C(C)(C)C12C=Nc1c(cc(N3CCOCC3)c3ccccc13)O2` (stereo not given), the Potency entry was “inactive”.

Values taken from PubChem BioAssay AID1567 (National Center for Advancing Translational Sciences (NCATS), 2009).
